Reference: PubChem BioAssay (NCATS)
Inconclusive results are not listed. Unmarked numbers belong to inactive results. Activity calls are given as the source filed them. Calls come from the whole dose curve; as a rule, active = well fitted curve in the direction sought with a large enough effect; inconclusive = small, poorly fitted or top-dose-only effect, or another doubt; inactive = no such curve, though single readings can be large; an effect the other way counts as inactive or inconclusive.

test system: not listed separately; assay: qHTS for Inhibitors of the Aldehyde Dehydrogenase Family (ALDH1A2, ALDH1A3, ALDH2, ALDH3A1) (AID 2061307); details: ALDH inhibition qHTS; series mostly up to 50.3 µM; activity change, negative = inhibition: at the top concentration; note: nearly all actives have a fitted effect of over 50% in size; for Potency: test system not described further here; potency is the fitted concentration of half-maximal effect; for activity change, negative = inhibition: % is set by controls: 0 for no effect and ±100 for the full control effect

With `Cc1cc(C)c(OP(=O)(OCc2c(-c3ccccc3)no[n+]2[O-])Oc2c(C)cc(C)cc2C)c(C)c1` as the compound, how does the Potency read?
Its Potency is 12.6 µM (active).

Which Potency does the source give for `O=[N+]([O-])/C=C/c1ccc2c(c1)OCO2` here?
Its Potency is 5.01 µM (active).

Which “activity change, negative = inhibition” value does the source give for `CC1=C(C)C(=O)C(CC[C@](C)(O)CCC[C@H](C)CCC[C@H](C)CCCC(C)C)=C(C)C1=O` here?
The value was -14%.

For `CCCn1c(C)c(C(=O)c2ccc3ccccc3c2)c2ccccc21`, which “activity change, negative = inhibition” value is on record?
The value was -4.96% [at 34.4 µM].

For `O=S(=O)(Nc1ccc(-c2ccccc2)cc1)c1ccc(NCc2cccc(Cl)c2O)cc1`, which Potency is on record?
Its Potency is 25.2 µM (active).

With `CCOc1ccc(CCNC(=O)c2cc3ccncc3n2Cc2cccc(C)n2)cc1OCC` as the compound, how does the “activity change, negative = inhibition” value read?
The value was -12%.

With `N#Cc1nc(-c2cccc3ccccc23)oc1NCc1ccccc1` as the compound, how does the Potency read?
Its Potency is 2.52 µM (active).

biological target: Aldehyde dehydrogenase, mitochondrial (Homo sapiens) (UniProt P05091); assay: qHTS for Inhibitors of the Aldehyde Dehydrogenase Family (ALDH2) Primary screen (AID 2061308); details: ALDH2 enzyme inhibition qHTS, 1536-well; series mostly up to 56 µM; activity change, negative = inhibition: at the top concentration;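 note: plate controls were vehicle for no effect and reference inhibitor for full effect; nearly all actives have a fitted effect of over 55% in size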

With `COC1CC(OC2CCC3(C=O)C(CCC4C3CCC3(C)C(C5=CC(=O)OC5)CCC43O)C2)OC(C)C1O` (stereo not given) as the compound, how does the “activity change, negative = inhibition” value read?
Its value is -10.5% [at 28 µM].

For `Cc1ccc2nc(NC3=NC(c4[nH]ncc4Cl)C4=C(CCCC4=O)N3)oc2c1` (stereo not given), which “activity change, negative = inhibition” value is on record?
Its value is -26.7%.

Which “activity change, negative = inhibition” value does the source give for `NC(=O)c1ncn2c1CN=C(c1ccccc1Br)c1cc(F)ccc1-2` here?
The value was 0.645%.

With `O=C1CN=C(c2ccccc2Cl)c2cc(Br)ccc2N1` as the compound, how does the “activity change, negative = inhibition” value read?
The value was -5.73%.

Which “activity change, negative = inhibition” value does the source give for `C/C(=C\c1csc(C)n1)[C@@H]1C[C@@H]2O[C@@H]2CCC[C@H](C)[C@H](O)[C@@H](C)C(=O)C(C)(C)[C@@H](O)CC(=O)O1` here?
The value was -6.49%.

Which “activity change, negative = inhibition” value does the source give for `CCOc1ccc(CCNC(=O)c2cc3ccccc3n2Cc2ccccn2)cc1OCC` here?
The value was -1.45%.

Which “activity change, negative = inhibition” value does the source give for `CC(=O)OCC(N)C(=O)c1ccccc1` (stereo not given) here?
The value was -13.6%.

Which “activity change, negative = inhibition” value does the source give for `Cc1ccccc1[C@@H](C(=O)NC1CCCCC1)N(C(=O)Cn1ccnc1C)c1cccc(F)c1` here?
Its value is 10.5%.

Which “activity change, negative = inhibition” value does the source give for `COc1ccc(C(C)(C)C)cc1CN[C@H]1C2CCN(CC2)[C@H]1C(c1ccccc1)c1ccccc1` here?
Its value is 8.18%.

Which “activity change, negative = inhibition” value does the source give for `CC(=O)OC1CC(O)C2(C)C(CC(OC(C)=O)C3(C)C2CCC2(C)C(c4ccoc4)C(=O)C4OC423)C1(C)C` (stereo not given) here?
The value was 5.98% [at 28 µM].

For `CCOc1ccc(CCNC(=O)c2cc3ccncc3n2Cc2cccc(C)c2)cc1OCC`, which “activity change, negative = inhibition” value is on record?
The value was 2.43%.

Which “activity change, negative = inhibition” value does the source give for `COC1CC(OC2CCC3(C)C(CCC4C3CCC3(C)C(C5=CC(=O)OC5)C(OC(C)=O)CC43O)C2)OC(C)C1OC1OC(CO)C(O)C(O)C1O` (stereo not given) here?
Its value is -2.4% [at 16.9 µM].

With `CC1=C(C)C(=O)C(CC[C@](C)(O)CCC[C@H](C)CCC[C@H](C)CCCC(C)C)=C(C)C1=O` as the compound, how does the “activity change, negative = inhibition” value read?
The value was -26.1%.

For `C[C@@H]1C[C@@H](O)[C@]2(O)O[C@@H]3C[C@@]4(C=O)C(CC[C@@H]5C4CC[C@]4(C)[C@@](O)(C6=CC(=O)OC6)CC[C@]54O)C[C@H]3OC2O1` (stereo not given in full), which “activity change, negative = inhibition” value is on record?
Its value is -8.33% [at 28 µM].

For `COC(=O)C1(C)CCC(O)C2(C)c3c(O)cc(C(C)C)cc3C(O)C(OC(C)=O)C12` (stereo not given), which “activity change, negative = inhibition” value is on record?
Its value is 0.497% [at 28 µM].

With `COC1(C[S@@](=O)c2ccccc2)CCN(CCc2c[nH]c3ccc(F)cc23)CC1` as the compound, how does the “activity change, negative = inhibition” value read?
Its value is 2%.

With `Cn1cc(P(=S)(c2ccccc2)c2ccccc2)c2ccccc21` as the compound, how does the “activity change, negative = inhibition” value read?
The value was -1.24%.

Which “activity change, negative = inhibition” value does the source give for `COC1CC(O[C@H]2CC[C@]3(C)C4CC[C@]5(C)[C@@H](C6=CC(=O)OC6)[C@@H](OC(C)=O)C[C@]5(O)C4CC[C@@H]3C2)OC(C)C1O[C@@H]1O[C@H](CO)[C@@H](O)[C@H](O)[C@H]1O` (stereo not given in full) here?
The value was -12.8% [at 16.9 µM].

With `COC1CC(O[C@H]2CC[C@]3(C)C4CC[C@]5(C)[C@@H](C6=CC(=O)OC6)[C@@H](OC(C)=O)C[C@]5(O)C4CC[C@@H]3C2)OC(C)C1O` (stereo not given in full) as the compound, how does the “activity change, negative = inhibition” value read?
The value was -0.726% [at 28 µM].

With `Cc1c(P(=S)(c2ccccc2)c2ccccc2)[n+]2ccccc2n1C` as the compound, how does the Potency read?
Its Potency is “inactive”.

For `COc1ccccc1CN[C@H]1C2CCN(CC2)[C@H]1C(c1ccccc1)c1ccccc1`, which “activity change, negative = inhibition” value is on record?
The value was 1.04%.

With `CC1=C2C[C@H]3[C@@H](CC=C4C[C@@H](O)CC[C@@]43C)[C@@H]2CC[C@]12O[C@@H]1C[C@H](C)CN[C@H]1[C@H]2C` as the compound, how does the “activity change, negative = inhibition” value read?
The value was -0.868%.

Which “activity change, negative = inhibition” value does the source give for `CC1=CC(=O)[C@@H](O)[C@]2(C)C3[C@@H](O)[C@@H]4OC(=O)[C@@H]([C@H]4C)[C@]3(C)C(=O)[C@H](O)[C@@H]12` (stereo not given in full) here?
Its value is -8.73%.

With `C[C@@H]1O[C@@H](OC2CCC3(C=O)C(CCC4C3CCC3(C)C(C5=CC(=O)OC5)C(O)CC43O)C2)[C@H](O)[C@H](O)[C@H]1O[C@@H]1O[C@H](CO)[C@@H](O)[C@H](O)[C@H]1O` (stereo not given in full) as the compound, how does the “activity change, negative = inhibition” value read?
Its value is -0.593% [at 16.9 µM].

Which “activity change, negative = inhibition” value does the source give for `CCOc1ccc(CCNC(=O)c2cc3ccncc3n2Cc2cccc(C)n2)cc1OCC` here?
Its value is -0.225%.

For `C[C@@H]1C[C@@H](O)[C@]2(O)O[C@@H]3C[C@@]4(C=O)C(CC[C@@H]5C4CC[C@]4(C)[C@@H](C6=CC(=O)OC6)CC[C@]54O)C[C@H]3O[C@@H]2O1` (stereo not given in full), which “activity change, negative = inhibition” value is on record?
Its value is -12.2% [at 28 µM].

Which “activity change, negative = inhibition” value does the source give for `Cc1nn2c(=O)cc(N3CCNCC3)nc2s1` here?
The value was 1.44%.

With `C[C@H]1O[C@@H](O[C@H]2CC[C@]3(CO)C4CC[C@]5(C)[C@@H](C6=CC(=O)OC6)CC[C@]5(O)[C@@H]4CC[C@H]3C2)[C@H](O)[C@H](O)[C@@H]1O[C@@H]1O[C@H](CO)[C@@H](O)[C@H](O)[C@H]1O` (stereo not given in full) as the compound, how does the “activity change, negative = inhibition” value read?
Its value is -2.64% [at 16.9 µM].

For `CC(=O)Nc1ncc(S(=O)(=O)N2CCOCC2)s1`, which “activity change, negative = inhibition” value is on record?
The value was 8.19%.

With `C[C@@H](CN1CCC2(CC1)C(=O)NCN2c1cccc(F)c1)NC(=O)c1ccc(Br)cc1` as the compound, how does the “activity change, negative = inhibition” value read?
The value was -3.87%.

With `CCCCCCn1c(=O)c(C(=O)Nc2ccc(C(=O)OCCC)cc2)c(O)c2ccccc21` as the compound, how does the activity change, negative = inhibition read?
The activity change, negative = inhibition was 11.3% [at 11.2 µM].

For `Cc1nnc2n1-c1sc(CCc3ccc(CC(C)C)cc3)cc1C(c1ccccc1Cl)=NC2C` (stereo not given), which “activity change, negative = inhibition” value is on record?
Its value is 3.24%.

For `C=C1C(=O)O[C@@H]2[C@H]3C(=C)[C@@H](O)C[C@H]3C(=C)C[C@@H](O)[C@@H]12`, which “activity change, negative = inhibition” value is on record?
The value was -2.93%.
